Data: PubChem BioAssay AID488857 (Sanford-Burnham Center for Chemical Genomics, 2010)
About 560 (40%) of roughly 1,400 compounds were called active.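 Rule for the calls: active = mean inhibition over duplicate tests at 10 µM above 50%; inactive = the rest.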 The set was probably picked from earlier hits. The list shows a part of the results.

Assay: ASC/caspase-1 reporter retest in S. cerevisiae at one dose, specificity check for NALP1 project (AID 488857)
Details: S. cerevisiae ASC/Caspase-1, beta-galactosidase luminescence, 24 h; at 10 µM; hits give high values

SMILES | inhibition
CC1Cc2ccccc2N1CC(=O)Nc1ccc2c(c1)OC(F)(F)O2 (stereo unspecified) | 29.9% (inactive)
CC1=C(OC(=O)c2ccc(Br)cc2)C(C)(C)C(c2ccccc2)OC1=O (stereo unspecified) | 22% (inactive)
OC(CN1CCCCC1)Cn1c2ccc(Cl)cc2c2cc(Cl)ccc21 (stereo unspecified) | 49% (inactive)
Cc1ccc(C(=O)CCC(=O)O)cc1 | 26.7% (inactive)
Cc1cc(=O)oc2cc(OCC(=O)N3CCN(C(=O)c4ccco4)CC3)ccc12 | 30.7% (inactive)
Cc1ccc(NC(=O)Cn2cccc2)c(C)c1 | 28.5% (inactive)
O=C1c2ccccc2C(O)N1c1cccnc1 (stereo unspecified) | 23.4% (inactive)
CC(=O)N(C1=C(Cl)C(=O)c2ccccc2C1=O)C1CCCCC1 | 50.3% (active)
CN(C)CCCN(C(=O)c1sc2ccccc2c1Cl)c1nc2ccc(F)cc2s1 | 55.7% (active)
O=C(NC(=S)NCCCN1CCOCC1)c1ccc([N+](=O)[O-])cc1 | 37% (inactive)
Cc1ccc(S(=O)(=O)N(C)C)cc1NC(=O)Nc1ccccc1F | 24.1% (inactive)
CCC(C)C(=O)N1c2ccccc2C(=C2SC(C(=O)OC)=C(C(=O)OC)S2)C(=S)C1(C)C (stereo unspecified) | 51.8% (active)
COc1ccc(C(=O)NC(=S)Nc2ccccc2N2CCCCC2)cc1[N+](=O)[O-] | 68% (active)
O=C(/C=C/c1cccs1)c1cc(Br)ccc1OC(=O)N1CCOCC1 | 45.4% (inactive)
COc1ccccc1N1CCN(C(=O)CSc2ncnc3scc(-c4ccccc4)c23)CC1 | 44.1% (inactive)
CCCCCCC(=O)N(O)C1CC(=O)N(Cc2ccccc2)C1=O (stereo unspecified) | 27.9% (inactive)
COCCCN(CCCN)Cc1ccco1 | 74.1% (active)
CC(C)NCCCCOc1cccc(Br)c1 | 45.5% (inactive)
O=C(N/N=C/c1ccc2c(c1)OCO2)c1cccs1 | 68.9% (active)
Cc1ccc(-c2csc3ncnc(Oc4cccc5ccc(C)nc45)c23)cc1 | 63% (active)
CCOc1ccc(CNC(=O)c2cc3oc4ccccc4c3n2C)cc1 | 32.7% (inactive)
O=C(Nc1cc(Cl)ccc1-n1cncn1)c1ccc([N+](=O)[O-])s1 | 92% (active)
Cc1ccc(C(=O)/C=C\C(=O)c2ccc(C)cc2)cc1 | 44.1% (inactive)
Brc1ccc(C=Nc2ccc(Nc3ccccc3)cc2)s1 | 56.1% (active)
CC(=O)Nc1ccc2nc(CN3CCC(CO)(CCc4ccccc4)CC3)ccc2c1 | 36.4% (inactive)
COc1ccccc1NC(=O)c1ccc(C)s1 | 50.4% (active)

SMILES | inhibition
Cc1cccc(/C(N)=N/OC(=O)c2ccc(Cl)cc2Cl)c1 | 32.9% (inactive)
O=C(Nc1cccc(-c2nc3ncccc3o2)c1)c1cc2ccccc2o1 | 61.8% (active)
COc1ccc(N2C(=O)C(Cl)=C(Nc3c(C)n(C)n(-c4ccccc4)c3=O)C2=O)cc1 | 29.6% (inactive)
N#C/C(=C\c1ccc([N+](=O)[O-])o1)c1nc2ccccc2[nH]1 | 20.7% (inactive)
CC(C)CCN(C(=O)Nc1ccccc1)C(C)c1cccs1 (stereo unspecified) | 42.2% (inactive)
CCCCC(=O)Nc1ccc(C(=O)NNC(=S)NC(=O)c2ccco2)cc1 | 30.9% (inactive)
CCN1c2ccccc2-c2nc3ccccc3n2C1c1cccs1 (stereo unspecified) | 63.7% (active)
Cn1ncc(S(=O)(=O)Cc2ccccc2)c(Cl)c1=O | 39.1% (inactive)
CCCCN(Cc1ccccc1)C(=O)C1CCN(Cc2sccc2C)CC1 | 45.2% (inactive)
O=C(O)[C@@H](c1ccccc1)N1Cc2ccccc2C1=O | 22.6% (inactive)
CC1CCN(c2ccccc2NC(=O)c2ccc(N3CCOCC3)c([N+](=O)[O-])c2)CC1 | 27.4% (inactive)
COC(=O)c1cc(=O)n(-c2ccc(F)cc2)c(=Nc2ccc(F)cc2)s1 | 39.8% (inactive)
N#Cc1ccc(-c2ccc(Cl)cc2)nc1SCC(=O)c1cccc(Cl)c1 | 25.2% (inactive)
CCCCCCOc1ccc(/C(C)=N/NC2=NCCN2)cc1 | 80.3% (active)
CN(c1ccccc1)c1ccc(/C=C/[N+](=O)[O-])cc1 | 96.7% (active)
Cc1c(-c2ccccc2)[n+](=O)c2c(n1[O-])CCC2 | -7.75% (inactive)
O=[N+]([O-])c1cc2oc3c(c2c(C=NCc2ccccc2)c1O)CCCC3 | 42.5% (inactive)
Cc1ccccc1OCCCSc1nc2ccccc2[nH]1 | 75% (active)
Cc1ccc(S(=O)(=O)c2nc(Nc3ccccc3)sc2Cl)cc1 | 69.3% (active)
O=C(CN(Cc1ccccc1)S(=O)(=O)c1ccc(S(=O)(=O)N2CCOCC2)cc1)Nc1ccccc1 | 36.3% (inactive)
Cc1ccccc1OCC(=O)Nc1sc2c(c1C#N)CCC2 | 35.5% (inactive)
CC/C(=N\NC(=O)c1ccccc1Cl)c1ccc(Br)s1 | 38.1% (inactive)
Cc1ccn2cc(-c3ccc(NC(=O)c4ccco4)cc3)nc2c1 | 86.5% (active)
CCCCOc1ccc(C(=O)CCN2CCCCC2)cc1 | 32.5% (inactive)
COc1ccc(C(=O)/C=C/c2ccc(OC)c(CN3CCOCC3)c2)cc1 | 66% (active)
O=C1C=CC(=O)N1CCCCCCN1C(=O)C=CC1=O | 73.7% (active)

SMILES | inhibition
CCOc1ccc(C(=O)NC(=S)Nc2ccccc2N2CCCCC2)cc1[N+](=O)[O-] | 62.5% (active)
O=S(=O)(CC(CN1CCCC1)N1CCCC1)c1ccc2ccccc2c1 (stereo unspecified) | 30.2% (inactive)
CCCc1[nH]n(-c2nc3ccccc3s2)c(=O)c1C=NCC(C)C | 78% (active)
O=C(Nc1ccc2nc3ccccc3nc2c1)c1ccccc1 | 90.7% (active)
Cc1ccnc(NS(=O)(=O)c2ccc(NC(=O)CSc3nc(-c4ccccc4)cc(=O)[nH]3)cc2)n1 | 6.75% (inactive)
NC(=O)/C=C\C(=O)Nc1cccc(C(F)(F)F)c1 | 72.8% (active)
Cc1ccc2c(Cl)c(C)c(N3CCCCC3)nc2n1 | 74.8% (active)
COc1ccc(/C=C\c2onc(C)c2S(=O)(=O)N2CCC(C(=O)NCc3ccco3)CC2)cc1 | 42% (inactive)
Cc1ccc2occ(C(=O)c3ccco3)c(=O)c2c1 | 84% (active)
CCc1cccc2c(C(=O)COC(=O)c3ccc([N+](=O)[O-])s3)c[nH]c12 | 95.7% (active)
Nc1c2c(nc3sc4c(c13)CCCC4)CCCCCC2 | 48.9% (inactive)
C=CCc1cc(Cl)ccc1OCCOCCNCCOC | 50.9% (active)
Nc1nc(-c2ccco2)nn1S(=O)(=O)c1ccccc1 | 21.7% (inactive)
CC1(C)COC(/C=C/c2ccc([N+](=O)[O-])cc2)=N1 | 83.1% (active)
Cc1nc(NC(=O)/C=C/c2ccccc2)n[nH]1 | 48.2% (inactive)
CC1(C)Cc2c(c(N3CCOCC3)nc3sc4c(NCCN5CCOCC5)nnnc4c23)CS1 | 37.6% (inactive)
COc1cccc(NC2=C(Cl)C(=O)OC2OC(=O)c2ccco2)c1 (stereo unspecified) | 38.3% (inactive)
N#Cc1cccc(N=Cc2c(O)ccc3ccccc23)c1 | 30.4% (inactive)
CCOC(=O)c1cc(-c2ccccc2)n(CCC(=O)N2CCN(c3ccccn3)CC2)c1C | 32.7% (inactive)
Cc1ccsc1/C=N/n1c(-c2ccccn2)n[nH]c1=S | 54.9% (active)
CCN1CCN(Cc2cccc(Oc3ccccc3)c2)CC1 | 40% (inactive)
Cc1ccc(/C=C/C(=O)NCc2ccc3c(c2)OCO3)o1 | 42.4% (inactive)
CC(C)N1CCC2(CC1)N=C(c1ccc3c(c1)OCO3)CC(c1cc(Cl)ccc1O)N2 (stereo unspecified) | 74.5% (active)
FC(F)(F)C(F)(F)c1nnc2ccc(-n3ccnc3)nn12 | 33.5% (inactive)
COc1cc(/C=C2\SC(=Nc3ccc(F)cc3)N(c3ccc(F)cc3)C2=O)ccc1OCC(=O)O | 31.9% (inactive)
CCOC(=O)C1(Cc2ccc(OC)cc2)CCN(C(=O)CCc2cnccn2)CC1 | 20.9% (inactive)

SMILES | inhibition
CC1CCCN(c2nc(NCc3ccco3)nc(N)c2[N+](=O)[O-])C1 (stereo unspecified) | 62% (active)
Cc1ccc(/C(N)=N/OC(=O)c2cccs2)cc1 | 69.2% (active)
C#C[C@]1(O)CC[C@H]2[C@@H]3CCC4=C(CCC(=O)C4)[C@H]3CC[C@@]21C | 61.3% (active)
O=C(Cn1nnc2ccccc21)OCC(=O)c1ccc(Cl)cc1 | 39.8% (inactive)
O=S(=O)(/N=C/c1c(O)ccc2ccccc12)c1cccs1 | 20.6% (inactive)
Cc1cc(C)n(CCOc2ccc(Cl)cc2Cl)n1 | 56.7% (active)
COc1ccccc1NC(=O)C1=C(C)NC(=O)NC1c1cccs1 (stereo unspecified) | 32.2% (inactive)
CCSc1nnc(NC(=O)c2ccccc2)s1 | 85.4% (active)
O=S(=O)(Nc1cccnc1)c1cccs1 | 25.8% (inactive)
COc1ccc(C(=O)C2CCCN(C(=O)Cn3nc(C)cc3C)C2)cc1F (stereo unspecified) | 46.8% (inactive)
COc1ccc(CNC(=O)CCNS(=O)(=O)c2ccc(C)cc2)cc1 | 43.1% (inactive)
CCCNC(=O)c1nnsc1S(=O)(=O)c1ccc(Cl)cc1 | 91% (active)
CCN(CC)c1ccc(/C=N/OC(C)C(=O)Nc2ccc(C)cc2)cc1 (stereo unspecified) | 53.4% (active)
CCOC(=O)c1sc(NC(=O)Nc2cccc(Cl)c2)cc1C | 19.4% (inactive)
COc1ccc2cc(C(C)c3nc4ccccc4c(=O)n3N)ccc2c1 (stereo unspecified) | 59.4% (active)
COc1ccccc1OCC(=O)NCCSCc1ccc(Cl)cc1 | 64.2% (active)
O=C(CSc1nnnn1C1CCCCC1)N1c2ccccc2Sc2ccccc21 | 39.5% (inactive)
Cn1c(N)c(C(=O)COC(=O)C2(c3ccc(Cl)cc3)CCCC2)c(=O)n(C)c1=O | 26.6% (inactive)
c1csc(C2Nc3ccccc3-c3nc4ccccc4n32)c1 (stereo unspecified) | 64.8% (active)
COc1ccc(CC(C)N2CCN(Cc3ccccc3)CC2)c(OC)c1 (stereo unspecified) | 39.7% (inactive)
C/C(=N\NC(=O)c1csc(C)c1C)c1ccc(Cl)s1 | 59.2% (active)
CCn1ncc(C(=O)Nc2cccc(Cl)c2)c1C | 54.3% (active)
COc1ccc(NC(=O)N2CCC(CO)(CC3CCCCO3)CC2)c(OC)c1 (stereo unspecified) | 40.4% (inactive)
